Results as given in PubChem BioAssay AID2330 (Broad Institute, 2010).
Among all 37,000 compounds or so, about 2,800 (7.6%) were called active. Inconclusive results (about 1%) are left out. Cut-off read from the data, not from the text of the source: active = inhibition above about 80%; inconclusive = no clear call, values can overlap the other calls; inactive = below that. The entries come from a sample that favours actives as a whole.

Test: NOMO-1 AML cell viability reduction, primary screen, STK33 inhibitor project, CellTiter-Glo luminescence (AID 2330)
Conditions: NOMO-1 AML viability, 72 h, stronger effect = higher value, concentration not given here

| Compound | inhibition |
| --- | --- |
| C[C@@H]1CN([C@H](C)CO)C(=O)c2cc(NC(=O)Nc3ccc(C(F)(F)F)cc3)ccc2O[C@H]1CN(C)C(=O)Nc1ccccc1 | 24.7% (inactive) |
| C[C@@H]1CN([C@H](C)CO)C(=O)c2cc(NC(=O)CCN3CCOCC3)ccc2O[C@H]1CN(C)Cc1ccc(Oc2ccccc2)cc1 | 5.92% (inactive) |
| C[C@@H]1CN([C@H](C)CO)C(=O)Cc2cc(NC(=O)Nc3ccc4c(c3)OCO4)ccc2O[C@H]1CN(C)Cc1ccc(C(=O)O)cc1 | 20.5% (inactive) |
| COc1cc(OC)c(NC(=O)CSc2nnc(-c3ccncc3)n2-c2ccccc2)cc1Cl | 37.4% (inactive) |
| C[C@@H]1CN([C@H](C)CO)C(=O)c2cc(NC(=O)Nc3ccc4c(c3)OCO4)ccc2O[C@@H]1CN(C)Cc1ccc(C(F)(F)F)cc1 | 50.9% (inactive) |
| S=c1nc2c(cnn2-c2ccccc2)c(Nc2ccccc2)[nH]1 | 12% (inactive) |
| C[C@H](CO)N1C[C@H](C)[C@@H](CN(C)Cc2ccc3c(c2)OCO3)Oc2ccc(NC(=O)Nc3ccc(F)cc3)cc2C1=O | -1.77% (inactive) |
| C[C@@H]1CN([C@H](C)CO)C(=O)c2cccc(NC(=O)c3nc4ccccc4s3)c2O[C@H]1CN(C)Cc1ccccc1 | 96.6% (active) |
| C[C@H]1CN([C@@H](C)CO)C(=O)c2cccc(NC(=O)CCCCCC(=O)Nc3ccccc3N)c2O[C@H]1CN(C)C(=O)Nc1ccccc1 | 10.1% (inactive) |
| C[C@@H]1CN([C@@H](C)CO)C(=O)c2cccc(NC(=O)NC3CCCCC3)c2O[C@@H]1CN(C)CC1CCCCC1 | 15.8% (inactive) |
| CCn1c(SCC(=O)Nc2sc3c(c2C#N)CCCC3)nnc1-c1ccccc1O | -7.99% (inactive) |
| O=C(Nc1ccccc1)Nc1ccc(C2SCCS2)cc1 | 89.9% (active) |
| COc1ccc(NC(=O)N(C)C[C@@H]2Oc3ccc(NS(C)(=O)=O)cc3C(=O)N([C@@H](C)CO)C[C@@H]2C)cc1 | 22.3% (inactive) |
| CCOC(=O)c1nnn(-c2nonc2-n2cccc2)c1CN1CCOCC1 | 24.9% (inactive) |
| C[C@@H]1CN([C@@H](C)CO)C(=O)c2cc(NS(=O)(=O)c3ccccc3)ccc2O[C@H]1CN(C)CC1CCCCC1 | -8.05% (inactive) |
| C[C@H](CO)N1C[C@H](C)[C@H](CN(C)S(C)(=O)=O)Oc2c(NC(=O)c3ccc(-c4nccs4)cc3)cccc2C1=O | 1.84% (inactive) |
| C[C@@H]1CN([C@H](C)CO)C(=O)c2cccc(NS(C)(=O)=O)c2O[C@@H]1CN(C)C(=O)Nc1cccc2ccccc12 | -9.1% (inactive) |
| N=c1n(CC(=O)c2ccc(Cl)c(Cl)c2)c2ccccc2n1Cc1ccccc1 | 92.6% (active) |
| COc1ccc(S(=O)(=O)N(C)C[C@H]2Oc3ccc(NS(=O)(=O)c4ccc(C)cc4)cc3CC(=O)N([C@@H](C)CO)C[C@@H]2C)cc1 | 16.4% (inactive) |
| COC(=O)c1ccccc1NC(=O)C(C)Oc1ccccc1F (stereo unspecified) | 8.1% (inactive) |
| COc1ccc(NC(=O)Nc2ccc3c(c2)CC(=O)N([C@H](C)CO)C[C@H](C)[C@H](CN(C)S(=O)(=O)c2ccccc2)O3)cc1 | 57.6% (inactive) |
